The source of these data is PubChem BioAssay (EPA / NIEHS).

The source made the active and inactive calls. The calls were made as follows: active = hit-call score of the fitted dose curve at least 0.9, where 1 is the maximum; inactive = score below 0.9.

Settings in all cases: mRNA level, 48 h; actives raise or lower the signal
Read-out in experiment [1]: Cytochrome P450 (CYP1A2), CYP1A2 (gene 1544)
Description: LTEA_HepaRG_CYP1A2: Life Technologies and Expression Analysis (LTEA) Assay for Cytochrome P450 (CYP1A2) using HepaRG (AID 2283479). The gist of the method:
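Assesses CYP1A2 mRNA in human HepaRG liver cells after 48 h chemical exposure at up to 100 uM. Values come from qRT-PCR with bidirectional curve fitting relative to DMSO.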

Read-out in experiment [2]: cysteine-aspartic acid protease (CASP8), CASP8 (gene 841)
Description: LTEA_HepaRG_CASP8: Life Technologies and Expression Analysis (LTEA) Assay for cysteine-aspartic acid protease (CASP8) using HepaRG (AID 2283480). An outline of the steps: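 qRT-PCR readout of CASP8 mRNA, normalized to three housekeeping genes, after 48 h chemical exposure of HepaRG cells; 8-point half-log series, top 100 uM, 0.5% DMSO vehicle. Bidirectional curve fitting against DMSO baseline.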

Read-out in experiment [3]: Cytochrome P450 (CYP2B6), CYP2B6 (gene 1555)
Description: LTEA_HepaRG_CYP2B6: Life Technologies and Expression Analysis (LTEA) Assay for Cytochrome P450 (CYP2B6) using HepaRG (AID 2283481). An outline of the steps: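 Using 48 h treatment of HepaRG cells in serum-free induction medium, concentrations spanned half-log steps from 100 uM in 0.5% DMSO vehicle. CYP2B6 mRNA induction or loss is scored by qRT-PCR against DMSO.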

Read-out in experiment [4]: CYP2C8 (gene 1558)
Description: LTEA_HepaRG_CYP2C8: Life Technologies and Expression Analysis (LTEA) Assay for CYP2C8 using HepaRG (AID 2283483). The gist of the method: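 HepaRG (human liver line), 48 h chemical exposure, 8-pt half-log series from 100 uM, 0.5% DMSO vehicle. Readout: CYP2C8 transcript by qRT-PCR, housekeeping-normalized. Bidirectional fit vs DMSO baseline.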

Read-out in experiment [5]: CYP2C9 (gene 1559)
In words: LTEA_HepaRG_CYP2C9: Life Technologies and Expression Analysis (LTEA) Assay for CYP2C9 using HepaRG (AID 2283484). An outline of the steps:
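HepaRG, 48 h dosing, 8-pt half-log series, top 100 uM, 0.5% DMSO vehicle. Read-out: CYP2C9 transcript by TaqMan qRT-PCR, housekeeping-normalized (ACTB/GAPDH/POLR2A). Gain or loss fitted vs DMSO baseline.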

Read-out in experiment [6]: CYP2E1 (gene 1571)
Description: LTEA_HepaRG_CYP2E1: Life Technologies and Expression Analysis (LTEA) Assay for CYP2E1 using HepaRG (AID 2283485). An outline of the steps: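 Readout is qRT-PCR of CYP2E1 mRNA, normalized to three housekeeping genes and fitted bidirectionally against 0.5% DMSO. HepaRG cells were dosed 48 h at eight concentrations, highest 100 uM with half-log dilutions.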

Read-out in experiment [7]: CYP4A11 (gene 1579)
Description: LTEA_HepaRG_CYP4A11: Life Technologies and Expression Analysis (LTEA) Assay for CYP4A11 using HepaRG (AID 2283486). An outline of the steps:
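Readout is CYP4A11 mRNA induction or suppression (qRT-PCR, ACTB/GAPDH/POLR2A normalization) in human HepaRG cells after 48 h chemical treatment, concentrations to 100 uM in 0.5% DMSO, fitted bidirectionally against vehicle.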

Read-out in experiment [8]: Cytochrome P450 3A4 (Homo sapiens) (UniProt P08684)
Description: LTEA_HepaRG_CYP3A4: Life Technologies and Expression Analysis (LTEA) Assay for CYP3A4 using HepaRG (AID 2283487). An outline of the steps:
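In a human hepatic line (HepaRG), duplicate wells were treated 48 h with up to 100 uM chemical in half-log dilutions. Endpoint: CYP3A4 mRNA induction or loss relative to 0.5% DMSO vehicle, by qRT-PCR.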

Read-out in experiment [9]: DNA damage-inducible transcript 3 (DDIT3), DDIT3 (gene 1649)
Description: LTEA_HepaRG_DDIT3: Life Technologies and Expression Analysis (LTEA) Assay for DNA damage-inducible transcript 3 (DDIT3) using HepaRG (AID 2283488). The gist of the method:
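Cells are human HepaRG liver cells treated for 48 h with eight half-log concentrations up to 100 uM in 0.5% DMSO. Transcript levels come from qRT-PCR normalized to three housekeeping genes, with activity fitted in both directions relative to vehicle.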

Read-out in experiment [10]: Cytochrome P450 2C19 (Homo sapiens) (UniProt P33261)
Description: LTEA_HepaRG_CYP2C19: Life Technologies and Expression Analysis (LTEA) Assay for CYP2C19 using HepaRG (AID 2283482). The gist of the method:
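Human HepaRG liver cells received test chemicals for 48 h (highest 100 uM, half-log dilutions in 0.5% DMSO). CYP2C19 mRNA induction or loss is read by multiplexed qRT-PCR and fitted in both directions versus vehicle.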

Cytochrome P450 3A4 (Homo sapiens), sequence (P08684 whole entry, looked up): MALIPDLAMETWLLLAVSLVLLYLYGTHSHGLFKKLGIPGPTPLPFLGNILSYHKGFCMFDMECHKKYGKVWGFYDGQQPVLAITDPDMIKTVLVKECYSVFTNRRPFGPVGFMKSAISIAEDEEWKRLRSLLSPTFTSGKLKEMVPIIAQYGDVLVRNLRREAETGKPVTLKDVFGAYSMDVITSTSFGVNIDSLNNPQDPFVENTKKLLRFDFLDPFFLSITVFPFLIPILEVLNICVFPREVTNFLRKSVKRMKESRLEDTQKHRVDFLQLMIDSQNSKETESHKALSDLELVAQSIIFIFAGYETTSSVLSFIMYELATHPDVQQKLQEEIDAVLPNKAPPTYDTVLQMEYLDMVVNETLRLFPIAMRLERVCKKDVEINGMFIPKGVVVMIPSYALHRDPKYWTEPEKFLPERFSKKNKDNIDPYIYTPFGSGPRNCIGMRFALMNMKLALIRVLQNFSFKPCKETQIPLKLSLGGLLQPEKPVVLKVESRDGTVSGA
Cytochrome P450 2C19 (Homo sapiens), sequence (P33261 whole entry, looked up): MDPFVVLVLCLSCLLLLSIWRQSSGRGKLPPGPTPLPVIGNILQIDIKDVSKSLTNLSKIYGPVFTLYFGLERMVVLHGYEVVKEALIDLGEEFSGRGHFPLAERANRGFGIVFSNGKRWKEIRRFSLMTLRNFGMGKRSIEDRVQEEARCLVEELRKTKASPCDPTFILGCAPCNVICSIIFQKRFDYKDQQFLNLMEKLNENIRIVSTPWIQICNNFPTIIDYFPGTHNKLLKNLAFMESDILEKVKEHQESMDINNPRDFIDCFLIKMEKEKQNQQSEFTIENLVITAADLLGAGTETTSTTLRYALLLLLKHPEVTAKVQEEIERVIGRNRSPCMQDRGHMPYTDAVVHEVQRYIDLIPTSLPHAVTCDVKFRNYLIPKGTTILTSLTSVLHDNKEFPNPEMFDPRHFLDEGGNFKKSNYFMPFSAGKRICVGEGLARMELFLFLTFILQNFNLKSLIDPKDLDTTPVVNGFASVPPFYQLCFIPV

`CC(=O)CC(C)(C)O`: the call in [1], in experiment [2], in [3], in experiment [4], in experiment [5] and in experiment [6] was inactive. For the same compound, the compound was classed as inactive in experiment [7], in experiment [8] and in experiment [9].

For orientation: AC50 means the concentration at which the activity in the assay is half-maximal. On to `N#C[C@@H]1CC(F)(F)CN1C(=O)CNC1CC2CCC(C1)N2c1ncccn1` (some centres undefined), for which the results for the AC50 in experiment [1], in experiment [3] and in experiment [8] were 64.4 µM (active), 27.8 µM (active) and 50 µM (active), respectively. The outcome in experiment [2], in experiment [4], in [5], in experiment [6], in experiment [7] and in experiment [9] was inactive.

For the compound `CCCCOCCO`, the call in experiment [2], in [3], in experiment [10], in [4], in experiment [5] and in experiment [6] was inactive. Besides, the call in experiment [7], in experiment [8] and in experiment [9] was inactive.

As for `CCCCCCC(=O)O`, the AC50 in experiment [1] is 50 µM (active). The compound was classed as inactive in experiment [2], in experiment [3], in [4], in [5], in [6] and in experiment [7]. In addition, the compound was classed as inactive in [8] and in experiment [9].

Turning to `O=C(OCCOCCOC(=O)c1ccccc1)c1ccccc1`, the AC50 in experiment [1] was 68.9 µM (active). The compound was classed as inactive in [2], in experiment [3], in [4], in [5], in experiment [6] and in experiment [7]. For the same compound, the compound was classed as inactive in experiment [8] and in experiment [9].

For `CCC(C)(C)C1CCC(O)CC1` (centres undefined), the outcome in experiment [2], in [10], in [4], in experiment [5], in experiment [6] and in [7] was inactive. Also, the result in experiment [8] and in experiment [9] was inactive. In addition, in [3], the AC50 was 16 µM (active).

Take `CCC(=C(c1ccc(O)cc1)c1ccc(OCCN(C)C)cc1)c1ccccc1`: the call in [1], in experiment [5] and in [6] was inactive. The concentration at half-maximal activity (AC50) in experiment [2] was 75.9 µM (active); in experiment [3] it was 3.08 µM (active); in experiment [4], 2.39 µM (active); in experiment [7] it was 84.4 µM (active); in experiment [8], 2.51 µM (active); in [9] it was 72.8 µM (active).

For the compound `Cc1cc(CCN2CCN(c3nsc4ccccc34)CC2)cc2c1NC(=O)CC2(C)C`, the compound was classed as inactive in experiment [2]. Also, the AC50 in [3] was 79.7 µM (active); in experiment [10] it was 88.4 µM (active); in experiment [4], 82.5 µM (active); in experiment [5] it was 80.3 µM (active); in experiment [6] it was 66.2 µM (active); in experiment [7] it was 63.9 µM (active). In addition, the AC50 is 92 µM (active) in [8] and 71.9 µM (active) in [9].

Take `COCC(C)OCC(C)O` (centres undefined): the call in experiment [2], in experiment [3], in experiment [10], in [4], in experiment [5] and in [6] was inactive. Moreover, the compound was called inactive in [7], in [8] and in experiment [9].

In the case of `CCCCCCCCCCCCN1CCCC1=O`, the compound was called inactive in experiment [1], in experiment [2], in [3], in [10], in experiment [4] and in [5]. Besides, the compound was classed as inactive in experiment [6], in experiment [7], in experiment [8] and in [9].

As for `CC#C[C@]1(O)CC[C@H]2[C@@H]3CCC4=CC(=O)CCC4=C3[C@@H](c3ccc(N(C)C)cc3)C[C@@]21C`, the AC50 is 26.4 µM (active) in [1]; 27.6 µM (active) in experiment [2]; 34 µM (active) in experiment [3]; 28 µM (active) in [4]; 50 µM (active) in experiment [5]; 19.6 µM (active) in [6]. Besides, the AC50 in experiment [7] is 23.9 µM (active); in experiment [9], 29.2 µM (active).

For `CCCCC(CC)COC(=O)CCCCC(=O)OCC(CC)CCCC` (centres undefined), the outcome in experiment [1], in [2], in [3], in experiment [4], in [5] and in [6] was inactive. In addition, the compound was classed as inactive in experiment [7], in experiment [8] and in experiment [9].

For the compound `OC1CCC(C2CCCCC2)CC1` (centres undefined), the call in [1], in experiment [2], in experiment [3], in [4], in experiment [5] and in [6] was inactive. In addition, the compound was called inactive in experiment [7], in experiment [8] and in experiment [9].

Consider `CC1=C(/C=C/C(C)=C/C=C/C(C)=C/C(=O)O)C(C)(C)CCC1`, for which the AC50 in experiment [1] was 1.75 µM (active); in experiment [3] it was 6.58 µM (active); in [6], 20.8 µM (active); in experiment [7], 4.34 µM (active). Further, the outcome in [2], in [4], in experiment [5] and in experiment [9] was inactive.

Turning to `CN(C)C=O`, the result in [1], in experiment [2], in experiment [3], in experiment [4], in experiment [5] and in experiment [6] was inactive. For the same compound, the outcome in experiment [7], in experiment [8] and in experiment [9] was inactive.
